# From PubChem BioAssay
# Several values for one entry are separate records, joined by “and”; a condition that tells them apart may be missing. Identical values can stand only once. Inconclusive results are not listed. Activity calls are given as the source filed them. Unless noted, the rule behind the calls is not given here.
# Legend:
# [1] = kinase inhibitors against Plasmodium liver-stage infection, cell-based, known kinase inhibitor set, luminescence, hepatoma host viability (AID 624392); conditions: Plasmodium liver stage in hepatoma cells, luciferase luminescence, concentration not given here; liver cell % of control: measured here: host liver cell viability; parasite % of control: stronger effect = lower value;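 note: infected cells incubated roughly two days before readout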
# [2] = modulators of glucocorticoid suppression of NF-kB, cell-based, luciferase, IL-1B stimulus, dexamethasone (AID 624486); conditions: NF-kB luciferase reporter, IL-1B + dexamethasone, luminescence; percent of negative control (+Dex): actives lie on both sides, concentration not given here; z-score: measured here: IL-1B alone, no Dex;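 for percent of negative control (+Dex): 100% = mean signal of vehicle control wells on the plate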
# [3] = kinase inhibitors altering Pseudomonas killing of worms, whole organism (AID 651566);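 note: tested at 14 µM; sign flipped so higher z means a lower ratio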; conditions: C. elegans killed by P. aeruginosa, survival ratio
# [4] = activators of macrophage pro-inflammatory response, cell-based, murine, luminescence (AID 652131); conditions: murine macrophage pro-inflammatory reporter, stronger effect = higher value
# [5] = IRF3 reporter activation in THP-1 macrophages, cell-based, PMA-stimulated THP-1, luminescence (AID 1053176); conditions: PMA-differentiated THP-1, IRF3 reporter luminescence; stronger effect = higher value
# [6] = survival rescue of mitochondrial mutant cells in low glucose, primary screen, MELAS cybrids, Rieske KO mouse fibroblasts, CellTiter-Glo (AID 1508586;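 active = mean z-score across replicates of 1.96 or higher in either the MELAS or the Rieske mutant cell line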;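 note: z relative to plate mean and SD of compound and empty wells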)
# [7] = target: Cellular tumor antigen p53 (Homo sapiens) (UniProt P04637); assay: kinase inhibitors altering GFP-p53 stability in HPV16-positive cells, imaging, known kinase inhibitor set, EGFP/DsRed ratio (AID 1053116); conditions: stronger effect = higher value; EGFP object count: measured here: GFP-p53 positive objects count;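 note: cells exposed to compounds for 24 h at 37 °C before reading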
# Cellular tumor antigen p53 (Homo sapiens), sequence (P04637 whole entry, looked up): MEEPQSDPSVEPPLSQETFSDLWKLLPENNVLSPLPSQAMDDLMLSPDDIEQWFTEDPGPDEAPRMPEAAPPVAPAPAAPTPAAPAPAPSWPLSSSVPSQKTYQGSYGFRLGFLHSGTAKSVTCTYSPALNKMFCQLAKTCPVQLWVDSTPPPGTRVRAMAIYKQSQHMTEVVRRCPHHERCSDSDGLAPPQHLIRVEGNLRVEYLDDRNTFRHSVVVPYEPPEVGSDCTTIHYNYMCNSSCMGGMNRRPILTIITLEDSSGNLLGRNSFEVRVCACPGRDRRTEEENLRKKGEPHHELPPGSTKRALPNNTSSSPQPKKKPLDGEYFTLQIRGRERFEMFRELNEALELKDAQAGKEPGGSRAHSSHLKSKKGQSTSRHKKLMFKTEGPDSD
# [8] = test system: Aerobactin synthetase IucA (Klebsiella pneumoniae); assay: IucA aerobactin synthetase inhibitors, biochemical, Tocris library, absorbance (AID 1345561); conditions: purified IucA enzyme assay, absorbance (OD) read-out; stronger effect = lower value;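 tested at 8 µM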;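 note: 100% = enzyme without compound and 0% = no enzyme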
# [9] = growth inhibition of DIPG glioma cells, dose response, cell-based, SU-DIPG-XVII, MIPE5.0, CellTiter-Glo, qHTS (AID 1347060; cut-off not given, nearly all actives have AC50 up to about 26 µM;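 note: cells exposed to compound for 48 hours before viability readout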); conditions: SU-DIPG-XVII viability, CellTiter-Glo ATP luminescence
# [10] = growth inhibition of DIPG glioma cells, dose response, cell-based, JHH-DIPG-1, MIPE4.0, CellTiter-Glo, qHTS (AID 1347062; cut-off not given, nearly all actives have AC50 up to about 27 µM;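 note: cells exposed to compound for two days before readout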); conditions: JHH-DIPG-1 viability, CellTiter-Glo ATP luminescence
# [11] = growth inhibition of DIPG glioma cells, dose response, cell-based, SU-DIPG-IV, MIPE4.0, CellTiter-Glo, qHTS (AID 1347063; cut-off not given, nearly all actives have AC50 up to about 30 µM;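 note: compound exposure lasted 48 hours before the viability readout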); conditions: SU-DIPG-IV viability, CellTiter-Glo ATP luminescence
# [12] = viability loss in pontine glioma line – cell-based, SU-DIPG-XXV, MIPE5.0, CellTiter-Glo, qHTS, dose response (AID 1347065; cut-off not given, nearly all actives have AC50 up to about 26 µM;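 note: cells exposed to compound for 48 hours before ATP readout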); conditions: CellTiter-Glo ATP luminescence
# [13] = sensitizers of A549 cells to miR-34 induction, primary screen, imaging, A549 dox-inducible miR-34, nuclei and caspase counts (AID 1347080;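 active = compounds whose cell count with miR-34 switched on is under 0.7 times the count with it off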); conditions: A549 miR-34 inducible, Hoechst nuclei count, 48 h
# [14] = viability rescue of complex I mutant cybrids, primary screen, cell-based, galactose medium, ATP luminescence (AID 1645843;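 active = z-score of at least 1.8 in each of two replicates, scored against plate mean and spread of sample wells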;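 note: positive z means more ATP and so rescue of galactose-driven cybrid death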); conditions: complex I mutant cybrid cells, 72 h, stronger effect = higher value
# [15] = MELAS cybrid survival, CellTiter-Glo 48 h, stronger effect = higher value
# [16] = Rieske KO mouse fibroblast survival, CellTiter-Glo 72 h
smiles,measurement,setting,value
COc1ccccc1Oc1nccc(-c2c(-c3ccc(F)cc3)ncn2C2CCNCC2)n1,liver cell % of control,[1],89.7%
same,parasite % of control,[1],136% (inactive)
same,percent of negative control (+Dex),[2],104% (inactive)
same,z-score,[2],0.275
same,z-score,[3],0.105 (inactive)
same,z-score,[4],0.324 (inactive)
same,fraction signal,[5],0.001 (inactive)
same,z-score,[6]; [15],-0.339 (inactive)
same,z-score,[6]; [16],-0.367
Cc1[nH]nc2c1N=C(c1ccccc1F)c1cc(C#N)ccc1N2,liver cell % of control,[1],96.8%
same,parasite % of control,[1],68.4% (inactive)
same,percent of negative control (+Dex),[2],157% (active)
same,z-score,[2],0.015
same,EGFP object count,[7],99.5
same,EGFP/DsRed ratio,[7],0.814 (active)
same,fraction signal,[5],0.0055 (inactive)
CS(=O)(=O)N1CCC(Nc2ncc(C(=O)c3c(F)cccc3F)c(N)n2)CC1,liver cell % of control,[1],89.5%
same,parasite % of control,[1],70.6% (inactive)
same,percent of negative control (+Dex),[2],88.5% (inactive)
same,z-score,[2],-0.28
same,EGFP object count,[7],2
same,EGFP/DsRed ratio,[7],0.123 (inactive)
same,fraction signal,[5],-0.005 (inactive)
Cn1cc(C2=C(c3cc[nH]c3)C(=O)NC2=O)c2ccccc21,liver cell % of control,[1],109%
same,parasite % of control,[1],26.8% (inactive)
same,percent of negative control (+Dex),[2],104% (inactive)
same,z-score,[2],0.12
same,EGFP object count,[7],3
same,EGFP/DsRed ratio,[7],0.329 (inactive)
same,fraction signal,[5],-0.0025 (inactive)
O=C1NC(=NCCc2ccc(Br)cc2)SC1=Cc1ccc2ncccc2c1,liver cell % of control,[1],140%
same,parasite % of control,[1],66.4% (inactive)
same,percent of negative control (+Dex),[2],99.5% (inactive)
same,z-score,[2],-0.18
same,EGFP object count,[7],3
same,EGFP/DsRed ratio,[7],0.0813 (inactive)
same,fraction signal,[5],0.006 (inactive)
O=C1NC(=NCc2ccccc2Br)SC1=Cc1ccc2ncccc2c1,liver cell % of control,[1],130%
same,parasite % of control,[1],32.9% (inactive)
same,percent of negative control (+Dex),[2],85.5% (inactive)
same,z-score,[2],-0.56
same,EGFP object count,[7],8
same,EGFP/DsRed ratio,[7],0.253 (inactive)
same,fraction signal,[5],-0.0095 (inactive)
CC(=C1SC(=NCc2cccs2)NC1=O)c1ccc2ncccc2c1,liver cell % of control,[1],89.5%
same,parasite % of control,[1],33.7% (inactive)
same,percent of negative control (+Dex),[2],92.5% (inactive)
same,z-score,[2],-0.085
same,EGFP object count,[7],5
same,EGFP/DsRed ratio,[7],0.0357 (inactive)
same,fraction signal,[5],-0.009 (inactive)
CNCC1CCn2c(c(C3=C(c4cn(C)c5ccccc45)C(=O)NC3=O)c3ccccc32)C1 (configuration not stated),liver cell % of control,[1],101%
same,parasite % of control,[1],45.7% (inactive)
same,percent of negative control (+Dex),[2],94.5% (inactive)
same,z-score,[2],-0.52
same,EGFP object count,[7],1
same,EGFP/DsRed ratio,[7],0.0128 (inactive)
same,fraction signal,[5],-0.0115 (inactive)
Cn1cc(C2=C(n3ccc4ccccc43)C(=O)NC2=O)c2ccccc21,liver cell % of control,[1],130%
same,parasite % of control,[1],37.7% (inactive)
same,percent of negative control (+Dex),[2],95.5% (inactive)
same,z-score,[2],0.125
same,EGFP object count,[7],4
same,EGFP/DsRed ratio,[7],0.178 (inactive)
same,fraction signal,[5],-0.0025 (inactive)
COc1cccc(C2=C(c3c(C)n(C)c4ccccc34)C(=O)NC2=O)c1,liver cell % of control,[1],97.6%
same,parasite % of control,[1],66.1% (inactive)
same,percent of negative control (+Dex),[2],91% (inactive)
same,z-score,[2],-0.5
same,EGFP object count,[7],6
same,EGFP/DsRed ratio,[7],0.121 (inactive)
same,fraction signal,[5],-0.0005 (inactive)
Cc1ccc(C)c(C2=C(c3cn(C)c4ccccc34)C(=O)NC2=O)c1,liver cell % of control,[1],166%
same,parasite % of control,[1],33% (inactive)
same,percent of negative control (+Dex),[2],102% (inactive)
same,z-score,[2],-1.65
same,EGFP object count,[7],33.5
same,EGFP/DsRed ratio,[7],0.361 (inactive)
same,fraction signal,[5],0.0035 (inactive)
Cn1c(=O)c(Oc2ccc(F)cc2F)cc2cnc(NC3CCC(O)CC3)nc21 (configuration not stated),liver cell % of control,[1],112%
same,parasite % of control,[1],60.3% (inactive)
same,percent of negative control (+Dex),[2],85% (inactive)
same,z-score,[2],-0.62
same,EGFP object count,[7],5
same,EGFP/DsRed ratio,[7],0.154 (inactive)
same,fraction signal,[5],-0.0095 (inactive)
CS(=O)(=O)CCN(CC#N)Cc1ccc(-c2ccc3ncnc(Nc4ccc(OCc5cccc(F)c5)c(Cl)c4)c3c2)o1,liver cell % of control,[1],98.1%
same,parasite % of control,[1],143% (inactive)
same,percent of negative control (+Dex),[2],82% (inactive)
same,z-score,[2],-0.4
same,z-score,[3],0.225 (inactive)
same,z-score,[4],0.25 (inactive)
same,fraction signal,[5],0.001 (inactive)
same,z-score,[6]; [15],-0.391 (inactive)
same,z-score,[6]; [16],-0.288
COc1cc(Nc2ncc(-c3ccccc3)o2)cc(OC)c1OC,liver cell % of control,[1],152%
same,parasite % of control,[1],18.6% (inactive)
same,percent of negative control (+Dex),[2],93.5% (inactive)
same,z-score,[2],0.42
same,z-score,[3],1.53 (inactive)
same,z-score,[4],-0.164 (inactive)
same,fraction signal,[5],-0.0025 (inactive)
same,z-score,[6]; [15],1.37 (inactive)
same,z-score,[6]; [16],-0.275
COc1cc2ncn(-c3cc(OCc4ccccc4C(F)(F)F)c(C(N)=O)s3)c2cc1OC,percent of negative control (+Dex),[2],103% (inactive)
same,z-score,[2],-0.44
same,z-score,[3],0.57 (inactive)
same,z-score,[4],-0.405 (inactive)
same,fraction signal,[5],0.0355 (inactive)
same,remaining activity,[8],94.3% (inactive)
same,AC50,[9],1.48 µM (active)
same,AC50,[10],5.9 µM (active)
same,AC50,[11],14.8 µM (active)
same,AC50,[12],1.05 µM (active)
same,fold change,"[13]; stronger effect = lower value, cell number ratio, induced over uninduced",1.05 (inactive)
same,fold change,[13]; measured here: relative caspase fold change +Dox/-Dox,1.26
same,cell count,"[13]; measured here: total cells with miR-34 induction, stronger effect = lower value",1110
same,cell count,[13]; measured here: total cells without miR-34 induction,1060
same,z-score,[6]; [15],-0.422 (inactive)
same,z-score,[6]; [16],-0.574
same,z-score,[14],-0.495 (inactive)
CC(CS(C)(=O)=O)Nc1ncc2cc(Oc3ccc(F)cc3F)c(=O)n(C)c2n1 (configuration not stated),liver cell % of control,[1],125% and 102%
same,parasite % of control,[1],49.1% (inactive) and 48.7% (inactive)
same,percent of negative control (+Dex),[2],99.5% (inactive) and 101% (inactive)
same,z-score,[2],0.115 and 0.87
same,EGFP object count,[7],5.5 and 3.5
same,EGFP/DsRed ratio,[7],0.387 (inactive) and 0.111 (inactive)
same,fraction signal,[5],-0.005 (inactive) and -0.0115 (inactive)
N=C1N=C(N)C(=Cc2ccc3ncccc3c2)S1,liver cell % of control,[1],121%
same,parasite % of control,[1],61.8% (inactive)
same,percent of negative control (+Dex),[2],98.5% (inactive)
same,z-score,[2],1.46
same,EGFP object count,[7],3.5
same,EGFP/DsRed ratio,[7],0.171 (inactive)
same,fraction signal,[5],0.006 (inactive)
CC(O)CNc1cc(-c2[nH]c3cccnc3c2-c2ccc(F)cc2)ccn1 (configuration not stated),liver cell % of control,[1],229%
same,parasite % of control,[1],13.2% (inactive)
same,percent of negative control (+Dex),[2],106% (inactive)
same,z-score,[2],0.42
same,EGFP object count,[7],4
same,EGFP/DsRed ratio,[7],0.042 (inactive)
same,fraction signal,[5],0.0055 (inactive)
